Drawing on PubChem BioAssay, this text covers growth inhibition, inhibition and outcome for 20 molecules.

Unmarked numbers belong to inactive results. For some of these results: Measured potencies and affinities stand elsewhere. The source made the active and inactive calls. Unless noted, no rule for the calls is given here.

As a reminder, the inhibition is the drop in the measured response relative to a control, in per cent.

Assay [1] is described as follows: antimalarial activity against Dd2 strain (AID 2302;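 active = growth inhibition above 50% at the single 2 µM test dose, taken to imply half-maximal potency below 2 µM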;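 also: 0% = DMSO untreated growth and 100% = chloroquine plus artemisinin killed control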). To be noted: P. falciparum Dd2 in RBCs, LDH growth readout, 72 h; at 2 µM; stronger effect = higher value.
Assay [2] in a line: human hepatoma cell viability loss – ATP luminescence, cytotoxicity control for P. falciparum antimalarial project, primary screen (AID 2303;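 active = inhibition above 50%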;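 also: 0% = DMSO wells and 100% = digitonin-killed cells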). To be noted: HepG2 viability, 24-48 h, at 10 µM, stronger effect = higher value.
Assay [3] addresses L-lactate dehydrogenase (Plasmodium falciparum (isolate CDC / Honduras)) (UniProt Q27743). As to the kind of experiment: PfLDH activity inhibition – cell lysate, 3D7 strain, counter-screen for P. falciparum growth inhibition project (AID 2304).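 Also: 0% = vehicle and 100% = reference inhibitor.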 The note with it: P. falciparum 3D7 crude extract, LDH APAD/NBT absorbance; at 2 µM; stronger effect = higher value.
Assay [4] can be described thus: inhibition of 3D7 malaria parasite growth – strain 3D7 (AID 2306).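 Also: 0% = DMSO wells and 100% = chloroquine plus artemisinin control wells.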 To be noted: P. falciparum 3D7 erythrocytic growth, LDH absorbance, 72 h; at 2 µM; stronger effect = higher value.
The target of assay [5] is Calcium-dependent protein kinase 1 (Plasmodium falciparum (isolate 3D7)) (UniProt P62344). As to the kind of experiment: PfCDPK1 kinase inhibitors, biochemical, TCAMS library (AID 1159585; cut-off not given, nearly all actives have IC50 up to about 0.98 µM;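 also: inhibitors leave more ATP so luminescence rises with inhibition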). To be noted: recombinant PfCDPK1, Kinase-Glo ATP depletion luminescence. In general terms: In Kinase-Glo more light means more ATP remaining.
Calcium-dependent protein kinase 1 (Plasmodium falciparum (isolate 3D7)), sequence (P62344 whole entry, looked up): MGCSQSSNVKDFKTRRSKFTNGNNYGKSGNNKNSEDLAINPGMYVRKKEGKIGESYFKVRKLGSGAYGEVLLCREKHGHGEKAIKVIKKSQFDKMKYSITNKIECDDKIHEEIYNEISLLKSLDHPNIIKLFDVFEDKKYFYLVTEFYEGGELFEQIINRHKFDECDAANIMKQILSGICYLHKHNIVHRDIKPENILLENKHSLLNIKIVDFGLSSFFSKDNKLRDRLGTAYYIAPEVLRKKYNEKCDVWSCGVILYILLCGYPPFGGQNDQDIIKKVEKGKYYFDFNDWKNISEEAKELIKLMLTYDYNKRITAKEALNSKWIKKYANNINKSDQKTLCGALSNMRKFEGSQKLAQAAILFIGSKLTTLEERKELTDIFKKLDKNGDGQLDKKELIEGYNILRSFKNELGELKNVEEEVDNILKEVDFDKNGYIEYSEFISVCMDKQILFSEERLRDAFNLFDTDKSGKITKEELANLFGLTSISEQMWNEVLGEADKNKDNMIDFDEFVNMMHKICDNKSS
Assay [6] has as its target Plasmodium falciparum protein kinase 6 (PK6, PF3D7_1337100) (UniProt Q8IDW1). Briefly: PfPK6 kinase inhibitors, biochemical, TCAMS library (AID 1159586). To be noted: recombinant PfPK6, Kinase-Glo ATP depletion luminescence.
Assay [7] addresses Protein kinase 7 (PK7), Plasmodium falciparum 3D7 (PF3D7_0213400) (UniProt Q7YTF7). Briefly: inhibition of Plasmodium PK7 catalytic activity – biochemical, TCAMS antimalarial set, Kinase-Glo luminescence (AID 1159587). The note with it: recombinant PfPK7, Kinase-Glo ATP depletion luminescence.
The target of assay [8] is Calcium-dependent protein kinase 4 (Plasmodium falciparum (isolate 3D7)) (UniProt Q8IBS5). Briefly: PfCDPK4 kinase inhibitors, biochemical, TCAMS library (AID 1159588; cut-off not given, nearly all actives have IC50 up to about 0.91 µM). To be noted: recombinant PfCDPK4, Kinase-Glo ATP depletion luminescence.
Calcium-dependent protein kinase 4 (Plasmodium falciparum (isolate 3D7)), sequence (Q8IBS5 whole entry, looked up): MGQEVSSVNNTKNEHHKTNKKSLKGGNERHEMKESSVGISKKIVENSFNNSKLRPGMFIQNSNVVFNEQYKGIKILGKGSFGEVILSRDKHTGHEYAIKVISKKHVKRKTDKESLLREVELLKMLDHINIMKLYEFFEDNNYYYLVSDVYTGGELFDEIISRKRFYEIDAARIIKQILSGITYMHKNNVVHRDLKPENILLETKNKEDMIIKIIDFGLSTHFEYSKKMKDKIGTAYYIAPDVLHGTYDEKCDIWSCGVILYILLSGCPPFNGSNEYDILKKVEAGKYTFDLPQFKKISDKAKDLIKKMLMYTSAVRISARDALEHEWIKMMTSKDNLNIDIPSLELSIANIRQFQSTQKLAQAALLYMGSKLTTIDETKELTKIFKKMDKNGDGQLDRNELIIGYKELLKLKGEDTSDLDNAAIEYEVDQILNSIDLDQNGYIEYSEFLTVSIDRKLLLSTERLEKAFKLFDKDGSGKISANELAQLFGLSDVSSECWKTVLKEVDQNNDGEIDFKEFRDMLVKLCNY

Plasmodium falciparum protein kinase 6 (PK6, PF3D7_1337100), sequence (Q8IDW1 1-305): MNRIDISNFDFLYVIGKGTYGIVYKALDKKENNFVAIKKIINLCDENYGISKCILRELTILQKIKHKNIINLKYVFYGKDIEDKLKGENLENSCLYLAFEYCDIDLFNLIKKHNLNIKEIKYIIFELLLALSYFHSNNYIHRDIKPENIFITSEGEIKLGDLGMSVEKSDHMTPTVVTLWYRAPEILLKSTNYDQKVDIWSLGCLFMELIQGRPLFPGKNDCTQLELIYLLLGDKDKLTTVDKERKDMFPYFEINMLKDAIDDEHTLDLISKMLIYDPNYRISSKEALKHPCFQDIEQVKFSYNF
Protein kinase 7 (PK7), Plasmodium falciparum 3D7 (PF3D7_0213400), sequence (Q7YTF7 1-343): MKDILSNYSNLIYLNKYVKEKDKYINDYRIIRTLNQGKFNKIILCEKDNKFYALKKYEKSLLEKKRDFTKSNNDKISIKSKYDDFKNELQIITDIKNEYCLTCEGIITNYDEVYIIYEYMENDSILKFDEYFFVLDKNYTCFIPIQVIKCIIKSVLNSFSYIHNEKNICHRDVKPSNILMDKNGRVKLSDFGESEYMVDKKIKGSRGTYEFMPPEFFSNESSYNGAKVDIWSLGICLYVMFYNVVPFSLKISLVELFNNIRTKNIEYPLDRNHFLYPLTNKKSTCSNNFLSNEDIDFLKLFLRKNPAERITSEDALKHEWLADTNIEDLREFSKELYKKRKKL
L-lactate dehydrogenase (Plasmodium falciparum (isolate CDC / Honduras)), sequence (Q27743 whole entry, looked up): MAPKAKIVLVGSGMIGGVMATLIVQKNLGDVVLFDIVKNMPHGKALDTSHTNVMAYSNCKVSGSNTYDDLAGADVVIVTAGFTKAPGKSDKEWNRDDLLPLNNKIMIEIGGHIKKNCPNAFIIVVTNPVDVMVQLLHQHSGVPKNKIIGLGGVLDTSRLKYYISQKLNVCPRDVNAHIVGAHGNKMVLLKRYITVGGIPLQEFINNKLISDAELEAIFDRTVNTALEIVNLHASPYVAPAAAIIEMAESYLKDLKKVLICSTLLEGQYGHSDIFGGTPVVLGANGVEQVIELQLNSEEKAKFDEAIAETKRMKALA

With `CCC(C)(CC)C(=O)n1ncc2c3c(N)nc(N)nc3ccc21`, the growth inhibition in assay [1] was 6%; in assay [4] it was 94% (active). In addition, the inhibition in assay [2] was 73% (active); in assay [3], -4%. In addition, the outcome in assay [5], in assay [6], in assay [7] and in assay [8] was inactive.
`COc1ccc(-c2ccc(NC(=O)c3cccc(Cl)c3)cc2)cc1CN1CCCC1`: the growth inhibition in assay [1] was 84% (active); in assay [4] it was 100% (active). The inhibition in assay [2] is 35%; in assay [3], 4%. Moreover, the outcome in assay [5], in assay [6], in assay [7] and in assay [8] was inactive.
Regarding `Cc1ccc(NC(=O)c2ccc(N3CCN(c4ccncc4)CC3)cn2)cc1F`, the growth inhibition in assay [1] was 77% (active); in assay [4], 98% (active). Besides, the inhibition in assay [2] and in assay [3] was 2% in each case. Moreover, the outcome in assay [5], in assay [6], in assay [7] and in assay [8] was inactive.
With `O=S(=O)(NCCN1CCCC1)c1ccc(-c2cccc(CNCCc3cccs3)c2)cc1`, the values for the growth inhibition in assay [1] and in assay [4] were 30% and 95% (active), respectively. Further, the inhibition is 41% in assay [2] and -1% in assay [3]. In addition, the outcome in assay [5], in assay [6], in assay [7] and in assay [8] was inactive.
For the molecule `CCCOc1cc(OCCC)cc(-c2cc(=O)c3ccccc3[nH]2)c1`, the figures for the growth inhibition in assay [1] and in assay [4] were 96% (active) and 99% (active), respectively. For the same molecule, the inhibition in assay [2] was 33%; in assay [3] it was -2%. In addition, the outcome in assay [5], in assay [6], in assay [7] and in assay [8] was inactive.
With `Fc1cccc(COc2ccc(Nc3ncnc4sc(C#C[C@H]5CCCN5)cc34)cc2F)c1`, the growth inhibition was 17% in assay [1] and 98% (active) in assay [4]. In addition, the figures for the inhibition in assay [2] and in assay [3] were 13% and 5%, respectively. In addition, the outcome in assay [5], in assay [6], in assay [7] and in assay [8] was inactive.
As for `COc1nc(-n2ccc(=N)cc2)nc2ccccc12`, the values for the growth inhibition in assay [1] and in assay [4] were 45% and 90% (active), respectively. Besides, the inhibition is 15% in assay [2] and 1% in assay [3]. Further, the result in assay [5], in assay [6], in assay [7] and in assay [8] was inactive.
In the case of `O=C(Nc1ccc(F)cc1)NC1CCN(CCCCCNC(=O)[C@@H]2C[C@H]2c2ccc(Cl)c(Cl)c2)CC1`, the growth inhibition was 20% in assay [1] and 101% (active) in assay [4]. For the same molecule, the inhibition in assay [2] was 46%; in assay [3], -2%. For the same molecule, the outcome in assay [5], in assay [6], in assay [7] and in assay [8] was inactive.
On to `O=C(/C=C/c1ccc(C(F)(F)F)cc1)NCCCCCN1CCN(C(=O)Nc2ccc(Cl)c(Cl)c2)CC1`, for which the growth inhibition in assay [1] is -4%; in assay [4], 95% (active). Further, the inhibition in assay [2] is 37%; in assay [3], 5%. Also, the outcome in assay [5], in assay [6], in assay [7] and in assay [8] was inactive.
In the case of `Cc1ccc(C)c(NC(=O)Nc2ccc(Nc3nc(C)cc(N4CCOCC4)n3)cc2)c1`, the growth inhibition in assay [1] is 48%; in assay [4], 98% (active). The inhibition in assay [2] was 88% (active); in assay [3], 0%. The outcome in assay [5], in assay [6], in assay [7] and in assay [8] was inactive.
For `CC(C)c1cn2c3c(cc(C(=O)N[C@@H](Cc4ccccc4)[C@H](O)CNC4CCCCC4)cc13)N(C)S(=O)(=O)CC2`, the growth inhibition was 99% (active) in assay [1] and 98% (active) in assay [4]. For the same molecule, the inhibition is 9% in assay [2] and 0% in assay [3]. Moreover, the result in assay [5], in assay [6], in assay [7] and in assay [8] was inactive.
Regarding `CN(C)CCNCc1cccc(-c2ccc3c(Nc4ccc(Oc5ccccc5)cc4)ccnc3c2)c1`, the growth inhibition in assay [1] is 99% (active); in assay [4], 101% (active). In addition, the inhibition in assay [2] was 31%; in assay [3], 2%. Besides, the result in assay [5], in assay [6], in assay [7] and in assay [8] was inactive.
With `O=C(NC1CCN(Cc2ccccc2)CC1)c1ccc(-c2nc3cc4ccccc4cc3[nH]2)s1`, the growth inhibition was 25% in assay [1] and 99% (active) in assay [4]. The inhibition is 13% in assay [2] and -1% in assay [3]. For the same molecule, the outcome in assay [5], in assay [6], in assay [7] and in assay [8] was inactive.
`Cc1cccc2[nH]c(-c3cccc(-c4ccc(NC(=O)N[C@@H]5C[C@H]5c5ccccc5)cc4)c3)nc12`: the growth inhibition in assay [1] was 49%; in assay [4], 98% (active). Further, the results for the inhibition in assay [2] and in assay [3] were 25% and 6%, respectively. In addition, the result in assay [5], in assay [6], in assay [7] and in assay [8] was inactive.
Regarding `Cc1cccc(C)c1OC(=O)CSc1nnc(-c2ccccc2O)o1`, the growth inhibition in assay [1] was -2%; in assay [4] it was 97% (active). The values for the inhibition in assay [2] and in assay [3] were 11% and 0%, respectively. In addition, the result in assay [5], in assay [6], in assay [7] and in assay [8] was inactive.
Consider `Cc1ccc2sc(N(CCCn3ccnc3)C(=O)c3ccco3)nc2c1C`, for which the growth inhibition in assay [1] is 98% (active); in assay [4], 93% (active). Moreover, the inhibition was 9% in assay [2] and -2% in assay [3]. Also, the result in assay [5], in assay [6], in assay [7] and in assay [8] was inactive.
For the molecule `N#Cc1c(-c2ccccc2)cn2c1[nH]c(=O)c1ccccc12`, the growth inhibition in assay [1] is 95% (active); in assay [4], 92% (active). Besides, the inhibition is -1% in assay [2] and 1% in assay [3]. Moreover, the outcome in assay [5], in assay [6], in assay [7] and in assay [8] was inactive.
Regarding `CN1CCN(Cc2cccc(-c3ccc4c(Nc5ccc(F)cc5Cl)ccnc4c3)c2)CC1`, the figures for the growth inhibition in assay [1] and in assay [4] were 100% (active) and 101% (active), respectively. Besides, the inhibition in assay [2] was 20%; in assay [3], -1%. Moreover, the result in assay [5], in assay [6], in assay [7] and in assay [8] was inactive.
`Oc1ccc(Cl)cc1CN1CCC2(CCCN(CC3CCC3)C2)C1` (stereo not given): the results for the growth inhibition in assay [1] and in assay [4] were 94% (active) and 100% (active), respectively. Moreover, the results for the inhibition in assay [2] and in assay [3] were 5% and -2%, respectively. Moreover, the outcome in assay [5], in assay [6], in assay [7] and in assay [8] was inactive.
As for `COc1cc2c(cc1C(F)(F)F)N(C(=O)Nc1cc(-c3ccncc3)cc(-c3cccnc3)c1)CC2`, the growth inhibition was 50% (active) in assay [1] and 95% (active) in assay [4]. Moreover, the inhibition in assay [2] is 64% (active); in assay [3], 7%. Moreover, the result in assay [5], in assay [6], in assay [7] and in assay [8] was inactive.
